Bioassay records (PubChem BioAssay)
A selection: hits, their analogues and other compounds. The true share with any hit is near 21%.
Pf growth 48h – P. falciparum growth inhibition at 48 hours (one generation); 5.9% of 310,000 active; AID 504832; P. falciparum luciferase growth in erythrocytes, 48 h; Potency, µM (titrated, usually from 28.7 µM), for the others: at the top dose activity change, negative = inhibition, hits mostly inhibitors; further: potency means the concentration at half of the fitted maximal effect; on the % scale 0 is the no-effect control and ±100 the full control effect
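Luciferase-expressing parasites in RBCs, 2% Hct / 0.1% parasitemia final; RPMI 1640 + 0.5% Albumax; 37 C, 5% CO2, one generation; luminescence read-out, lower signal = inhibition.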
Sm TGR inh – inhibitors of Schistosoma mansoni thioredoxin glutathione reductase; Potency, µM (doses to about 114 µM), for inactives: at the highest dose activity change, negative = inhibition, hits mostly inhibitors; purified TGR, DTNB reduction, TNB absorbance 405 nm; Q962Y6; 3% of 360,000 active; AID 485364; further: potency means the concentration at half of the fitted maximal effect; on the % scale 0 is the no-effect control and ±100 the full control effect; nearly all actives have a fitted effect of over 60% in size
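First, TGR (20 nM dispensed) and NADPH were mixed with compound. Second, a 15 min room-temperature incubation followed. Third, further NADPH and then DTNB were added to start the reaction. Finally, TNB absorbance was monitored kinetically.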
Pf growth 96h – P. falciparum growth inhibition at 96 hour, primary screen for plastid delayed-death inhibitors; 6.9% of 320,000 active; AID 504834; P. falciparum luciferase reporter growth, 96 h; Potency, µM (series often up to 28.7 µM), for inactives: at the top dose activity change, negative = inhibition, most hits filed as inhibitors; further: potency means the concentration at half of the fitted maximal effect; on the % scale 0 is the no-effect control and ±100 the full control effect
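Luminescence readout: decreased luciferase signal marks inhibited growth of reporter-expressing P. falciparum in infected red cells (2% hematocrit, 0.05% parasitemia final), exposed to compound two generations (96 h, 37 C, 5% CO2).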
Cycloheximide cs – counter-screen for Shiga toxin inhibitors: cycloheximide protein synthesis inhibition; cell reporter, cycloheximide protein synthesis inhibition counterscreen; max response, %; 12% of 300,000 active; in the data active means max response mostly above about 13%, no sharp cut-off; inactive means mostly below about 14%; further: read at 38.3 µM for the half of the compounds with a filed dose; 0% is about no effect
NS1 inh – blocks influenza NS1 protein function; Potency, µM (series often up to 46.1 µM), for the others: top-dose activity, positive = more growth; AID 2326; 0.4% of 270,000 active; calls by dose curve; further: potency means the concentration at half of the fitted maximal effect; actives are rising curves; nearly all actives have a fitted effect of over 50% in size
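A cell-based growth assay was used: compounds that relieve NS1-induced slow growth of budding yeast raise OD600. Assay medium was yeast nitrogen base with ammonium sulphate and -URA supplement, pH 6.0, with 2% galactose.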
Shiga toxin inh – Shiga toxin inhibition. Vero cells, Shiga toxin protein synthesis inhibition reporter. inhibition, % at 38.7 µM. 9.2% of 290,000 active. AID 2315; in the data active means inhibition mostly above about 28%, no sharp cut-off; inactive means mostly below about 43%; further: 0% is about no effect
* = called active by the depositor. Unless noted, the call rests on the fitted dose curve; in most records, active means well fitted curve in the direction sought with a large enough effect; inconclusive means small, poorly fitted or top-dose-only effect, or another doubt; inactive means no such curve, though single readings can be large; an effect the other way counts as inactive or inconclusive.

O=C(Cc1ccc(-c2ccccc2)cc1)NCCS(=O)(=O)N1CCN(c2ccccc2)CC1 was read as Sm TGR inh -11%.
Cc1ccc(OCc2cc(=O)n3cc(C)sc3n2)c(NC(=O)c2ccco2)c1 was read as Sm TGR inh 6%.
Screening CCCCc1oc2ccccc2c1C(=O)c1cc(I)c(OCCN(CC)CC)c(I)c1 returned Pf growth 48h 8.3µM*, Pf growth 96h 4.1µM*, Cycloheximide cs -5, NS1 inh inconclusive and Shiga toxin inh -10.
`CCC(=O)NC(Nc1c(C)n(C)n(-c2ccccc2)c1=O)C(Cl)(Cl)Cl` (centres undefined) gave Pf growth 48h 4%, Pf growth 96h -17%, Cycloheximide cs -3, NS1 inh 1% and Shiga toxin inh -4.
Screening COc1ccc(CNC(=O)C/C(C)=N/NC(=O)c2cnccn2)cc1 returned Pf growth 48h 44%, Pf growth 96h 19%, Cycloheximide cs 45*, NS1 inh -1% and Shiga toxin inh 71*.
O=C(C1=C[C@H](C2CCCCC2)C[C@H](OCCCCO)O1)N1CCOCC1 was read as Pf growth 48h -2%, Sm TGR inh inconclusive, Pf growth 96h 1%, Cycloheximide cs 0, NS1 inh -1% and Shiga toxin inh 17.
`COc1ccccc1C1CCN(C(=O)c2ccc(C(C)(C)C)cc2)CC1` gave Pf growth 48h 12µM*, Sm TGR inh 1%, Pf growth 96h 7.4µM*, Cycloheximide cs 6, NS1 inh -46% and Shiga toxin inh -5.
Screening O=C(NCCc1ccc(F)cc1)NC12CC3CC(CC(C3)C1)C2 returned Pf growth 48h 119%, Sm TGR inh -2%, Pf growth 96h -36%, Cycloheximide cs 64*, NS1 inh -47% and Shiga toxin inh 120*.
Screening O=C(O)CSc1nnc(CNc2cccc(C(F)(F)F)c2)n1Cc1ccco1 returned Pf growth 48h 18%, Sm TGR inh 0%, Pf growth 96h 6.6µM*, Cycloheximide cs -4, NS1 inh 10% and Shiga toxin inh 6.
For Cc1ccc(NC(=O)C2CCCN(S(=O)(=O)c3cnc[nH]3)C2)cc1C (centres undefined) the results were Pf growth 48h -1%, Sm TGR inh -5%, Pf growth 96h inconclusive, Cycloheximide cs -3, NS1 inh -8% and Shiga toxin inh 15.
Screening O=C(Nc1ccc(F)c(Cl)c1)C1CCCN(c2ncnc3onc(-c4ccc(F)cc4)c23)C1 (centres undefined) returned Sm TGR inh 50µM*.
`O=C(CCN1CCN(C(=O)c2ccccc2)CC1)c1ccc(Br)cc1` gave Pf growth 48h inconclusive, Sm TGR inh 0.32µM*, Pf growth 96h inconclusive, Cycloheximide cs 0, NS1 inh 7% and Shiga toxin inh -3.
Screening COc1ccc(-c2nc3c4ccccc4n(CC(=O)N4CCN(c5ccccc5F)CC4)c(=O)n3n2)cc1 returned Sm TGR inh 22%.
`CC(=O)c1cccc(NC(=O)Nc2ccc3c(c2)OCO3)c1` gave Pf growth 48h 118%, Sm TGR inh 1%, Pf growth 96h 43%, Cycloheximide cs 38*, NS1 inh 9% and Shiga toxin inh 88*.
For O=C(NCCSc1c[nH]c2ccccc12)c1ccccc1Cl the results were Sm TGR inh 4%.
Screening CC(C)(C)OC(=O)N1Cc2ccccc2C[C@H]1C(=O)NCC(=O)NCC1CCCO1 (some centres undefined) returned Pf growth 48h 14%, Sm TGR inh -1%, Pf growth 96h 25%, Cycloheximide cs 1, NS1 inh -9% and Shiga toxin inh -10.
For Cc1onc(-c2ccccc2)c1C(=O)OCC(=O)N(C)c1c(N)n(Cc2ccccc2)c(=O)[nH]c1=O the results were Pf growth 48h inconclusive, Sm TGR inh 3% and Pf growth 96h 12µM*.
`NC(=O)c1ccnc2c(O)cccc12` gave Pf growth 48h inconclusive, Sm TGR inh 1% and Pf growth 96h 12µM*.
For CCC(NC(=O)CCc1ccccc1)c1ccccc1 (centres undefined) the results were Pf growth 48h 1%, Sm TGR inh 2%, Pf growth 96h inconclusive, Cycloheximide cs -8, NS1 inh 2% and Shiga toxin inh -12.
For Cc1c(C(=O)Nc2ccccn2)sc2nc3n(c(=O)c12)CCC3 the results were Pf growth 48h 199%, Sm TGR inh -5%, Pf growth 96h 244%, Cycloheximide cs 43*, NS1 inh -5% and Shiga toxin inh 77*.
For COc1ccc(CNC(=O)Nc2ccccc2)cc1 the results were Pf growth 48h 85%, Sm TGR inh 7%, Pf growth 96h 247%, Cycloheximide cs 45*, NS1 inh -8% and Shiga toxin inh 65*.
`CN(C(=O)COC(=O)CNC(=O)c1cccs1)c1c(N)n(Cc2ccccc2)c(=O)[nH]c1=O` gave Pf growth 48h 41%, Sm TGR inh 19% and Pf growth 96h inconclusive.
For Cc1ccc(C(=O)Cc2nc3ccccc3[nH]2)cc1 the results were Pf growth 48h 0.37µM*, Sm TGR inh 1%, Pf growth 96h inconclusive, Cycloheximide cs 36*, NS1 inh -51% and Shiga toxin inh 65*.
`Cc1ccccc1C(=O)O/N=C(\N)c1ccc([N+](=O)[O-])cc1` gave Pf growth 48h -3%, Sm TGR inh -1%, Pf growth 96h inconclusive, Cycloheximide cs 32* and NS1 inh -8%.
`CC(CN1CCN(C)CC1)OC(=O)c1cccc(Cl)c1` (centres undefined) gave Pf growth 48h 6%, Sm TGR inh -24%, Pf growth 96h 47%, Cycloheximide cs 17*, NS1 inh inconclusive and Shiga toxin inh 52*.
O=C(NN1C(=O)c2ccccc2NC1c1ccc([N+](=O)[O-])o1)c1ccc(Br)cc1 (centres undefined) was read as Pf growth 48h 13%, Sm TGR inh inconclusive, Pf growth 96h -6%, Cycloheximide cs 10 and Shiga toxin inh 18.
For COCCNC(=O)c1ccc(N2CC3CC(C2)c2cccc(=O)n2C3)c(NC(=O)c2c(F)cccc2F)c1 (centres undefined) the results were Pf growth 48h inconclusive, Sm TGR inh 0%, Pf growth 96h 0%, Cycloheximide cs 1, NS1 inh inconclusive and Shiga toxin inh -8.
Screening Cc1ccc2oc(=O)cc(CN3CCOCC3)c2c1 returned Pf growth 48h -3%, Sm TGR inh -7%, Pf growth 96h 7.4µM*, Cycloheximide cs -3, NS1 inh 3% and Shiga toxin inh -5.
Cc1ccc(NC(=O)CN2C(=O)CCc3cc(S(=O)(=O)N4CCOCC4)ccc32)cc1F was read as Sm TGR inh -1%.
